The full ranking holds about 110,000 compounds; the median of “z-score” is about -0.1, and the highest 2% start at about 2. Many of the other results were omitted from the sample, so the highest values are more common in it than they were. Activity calls are given as the source filed them.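 The calls were made as follows: active = z-score in the third read window above 3 or below -3; inactive = the rest.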
The compounds below were run against Metabotropic glutamate receptor 8 (Rattus norvegicus) (UniProt P70579) (assay: rat mGluR8 modulators via GIRK flux, primary screen, cell-based, thallium flux, HTS (AID 488969)). Settings: HEK293 rat mGluR8, GIRK (G protein-gated inwardly rectifying potassium channel) thallium flux, FluoZin2; at 10 µM; stronger effect = higher value; submaximal glutamate (EC20) added with thallium.
Metabotropic glutamate receptor 8 (Rattus norvegicus), sequence (P70579 whole entry, looked up): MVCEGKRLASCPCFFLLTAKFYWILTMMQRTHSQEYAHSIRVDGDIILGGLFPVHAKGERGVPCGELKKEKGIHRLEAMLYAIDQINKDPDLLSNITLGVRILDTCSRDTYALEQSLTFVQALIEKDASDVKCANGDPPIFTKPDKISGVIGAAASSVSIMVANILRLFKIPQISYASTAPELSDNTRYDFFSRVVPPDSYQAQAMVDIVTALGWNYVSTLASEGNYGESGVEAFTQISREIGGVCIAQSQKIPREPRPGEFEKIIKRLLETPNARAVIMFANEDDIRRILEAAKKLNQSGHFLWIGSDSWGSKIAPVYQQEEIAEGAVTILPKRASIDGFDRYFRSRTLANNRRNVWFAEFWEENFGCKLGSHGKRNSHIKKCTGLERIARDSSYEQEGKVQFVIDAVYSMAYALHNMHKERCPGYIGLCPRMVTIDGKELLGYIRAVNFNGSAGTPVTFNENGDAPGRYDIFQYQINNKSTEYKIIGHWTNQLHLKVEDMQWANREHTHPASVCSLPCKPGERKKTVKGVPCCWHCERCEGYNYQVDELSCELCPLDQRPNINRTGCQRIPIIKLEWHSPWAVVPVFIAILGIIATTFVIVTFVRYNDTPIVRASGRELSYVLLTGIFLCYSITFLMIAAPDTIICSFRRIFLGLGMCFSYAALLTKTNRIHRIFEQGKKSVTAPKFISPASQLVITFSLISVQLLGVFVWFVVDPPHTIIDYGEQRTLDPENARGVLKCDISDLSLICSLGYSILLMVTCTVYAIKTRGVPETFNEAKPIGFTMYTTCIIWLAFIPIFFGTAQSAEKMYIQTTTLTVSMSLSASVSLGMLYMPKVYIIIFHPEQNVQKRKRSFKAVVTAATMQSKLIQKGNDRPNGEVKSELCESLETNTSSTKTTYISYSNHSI

SMILES	z-score
Cc1ccc(NC(=S)N=Nc2c(O)n(C)c3ccc(S(=O)(=O)N4CCOCC4)cc23)cc1	3.93 (active)
COc1cc2c(cc1OC)C(C1C(=O)CCCC1=O)N(C(=O)CCl)CC2 (configuration not stated)	-0.173
CC(C)OC(=O)CSc1nc2ncccc2[nH]1	-0.0946
CCC(C)Nc1nc(CN2CCOCC2)nc2sc3c(c12)CCC3 (configuration not stated)	-0.57
CC12CCC(C(=O)N(c3ccccc3Cl)C1=O)C2(C)C (configuration not stated)	0.208
CCOCCn1c(=NC(=O)c2cc3ccccc3oc2=O)sc2cc(S(N)(=O)=O)ccc21	-0.105
CCCn1nc2cc(C(=O)NCCc3ccc(C)cc3)ccc2c1OCC	2.73
CCc1ccc(S(=O)(=O)c2n[nH]n3c2nc(=O)c2ccccc23)cc1	0.475
COC(=O)c1cc2ccc(OC)c(OC)c2c(=O)s1	0.0942
Cc1nc(NC(=O)c2ccccc2)sc1-c1csc(NCc2ccco2)n1	0.00275
CCOC(=O)Cc1csc(NC(=O)c2ccc(Cl)nc2)n1	0.0254
c1ccc(C2(c3ccccc3)OCC(Cn3cncn3)O2)cc1 (configuration not stated)	0.218
Cc1nn(CC(=O)Nc2cc(S(=O)(=O)N(C)C)ccc2Cl)c(C)c1[N+](=O)[O-]	0.164
O=C(/C=C/c1ccc2c(c1)OCCCO2)c1ccc2ccccc2c1O	0.573
N#Cc1ccccc1NC(=O)COC(=O)CSc1nc2ccccc2o1	-2.27
Cc1ccc(/C=N/n2c(C3CCCCC3)n[nH]c2=S)s1	0.644
Cc1ccc(S(=O)(=O)N2CCOCC2)cc1NC(=O)COC(=O)CSc1ccc(Br)cc1C	-0.132
Cc1cc(/C([O-])=C(/C(=S)Nc2ccc(F)cc2)[n+]2ccccc2)c(C)n1-c1ccc(F)cc1	-0.454
CCOC(=O)N1CCN(Cc2nc3c(c(=O)n(C)c(=O)n3C)n2Cc2ccccc2C)CC1	-0.27

SMILES	z-score
COc1cc(OC)cc(-c2cc3nc(C)c(CCC(=O)O)c(=O)n3[nH]2)c1	0.713
O=C(Nc1nc(-c2cc3ccccc3oc2=O)cs1)c1ccc(Br)o1	13.7 (active)
Nc1nc(SCc2ccccc2)[nH]c(=O)c1-c1ccccc1	-0.741
CCCCNc1c2c(nc3c(-c4ccccc4)c(C)nn13)CCC2	-0.294
O=S(=O)(Nc1cccnc1)c1ccc2c(c1)OCCO2	-0.833
N#Cc1ccc(-c2ccc(OCC(O)Cn3nnc4ccccc43)cc2)cc1 (configuration not stated)	-0.106
CC(C)(C)C(=O)NC(=S)N1CCCC1	-0.128
c1ccc2sc(C3CCN(Cc4nnnn4Cc4ccc5c(c4)OCO5)CC3)nc2c1	0.227
CC12CCC(C(=O)N(CC(O)CN3CCCCC3)C1=O)C2(C)C (configuration not stated)	0.169
Cn1c(C(=O)NCCN2CCc3ccccc3C2)cc2c(=O)n(C)c3ccccc3c21	2.7
O=C(c1cnn2c(C(F)(F)F)cc(-c3ccccc3)nc12)N1CCCc2ccccc21	-0.322
CC(C)n1c(N2CCN(CC(=O)NCc3cccs3)CC2)nc2ccccc21	-0.0505
CC(C)(C)Cc1nc(-c2ccc(Cl)cc2)no1	0.892
Cn1c(CNC(=O)c2ccc(Cl)cc2)nnc1SCC(=O)Nc1sc2c(c1C#N)CCCC2	0.356
O=C(NC(=S)Nc1ccccc1N1CCOCC1)c1ccc(-c2cccc(Cl)c2)o1	0.758
O=C(COC(=O)c1ccc2c(c1)C(=O)N(c1cccc3ncccc13)C2=O)c1ccc(Cl)cc1	-0.619
CC(NC(=O)COc1ccccc1)C(=O)NC1=NCCS1 (configuration not stated)	3.96 (active)
CCCN1CCC(NC(=O)Nc2ccc(F)cc2F)CC1	2.81
Cc1oc(-c2ccccc2Cl)nc1CSCC(=O)NC1CCCC1	-0.0255

SMILES	z-score
O=[N+]([O-])c1cccc(S(=O)(=O)N2CCC(c3nc(-c4ccncc4)no3)CC2)c1	-0.207
O=C(Nc1ccc2ccccc2c1)C(c1ccccc1)C1CCCC1 (configuration not stated)	0.0599
CO/N=C/NC(=O)c1c(OC)ccnc1Oc1cccc(C(F)(F)F)c1	0.0176
COc1ccc(-c2nc(C)ncc2-c2csc(C)n2)c(O)c1	-0.348
Cc1cccc(NC2=NC(=S)N(CC#N)C23CCCCC3)c1	1.02
C/C(=C\C(=O)c1ccc(Br)cc1)NCc1ccccc1	-0.0992
O=C(CSc1ccccc1Cl)NC1CCCc2ccccc21 (configuration not stated)	-0.386
COc1cccc(-c2cc(C(=O)Nc3cnn(Cc4ccccc4C)c3)no2)c1	0.0739
O=C(N/N=C/c1ccc([N+](=O)[O-])s1)c1ccccc1Br	-0.301
C/C(=N\NC(=O)c1cccc(F)c1)c1ccc(Br)s1	7.29 (active)
CCCn1c(C)cc(/C=C(\C#N)C(=O)OCC(=O)Nc2ccc(OC)c(Cl)c2)c1C	-0.243
O=C(/C=C/c1ccccc1)NC(NC(=S)Nc1cccc(Cl)c1)C(Cl)(Cl)Cl (configuration not stated)	1.36
CCCn1c(N)c(C(=S)NC(=O)C2CC2)c(=O)n(C)c1=O	0.941
Cc1cccc(N=Cc2cc3c(cc2[N+](=O)[O-])OCO3)c1	-0.0653
CCOC(=O)c1[nH]c(C)c(/C(O)=C2\C(=O)C(=O)N(CCN(C)C)C2c2ccc(C)o2)c1C (configuration not stated)	-0.288
Cc1ccc(C)c(NC(=O)CCC(=O)NNC(=O)c2cccc([N+](=O)[O-])c2)c1	0.265
C=CCn1c(SCc2c(C)noc2C)nc2sc3c(c2c1=O)CCCCC3	-0.236
COc1ccc2cc3cc(C(=O)Nc4cc(OC)c(OC)c(OC)c4)oc3nc2c1	-0.255
O=C(Cc1ccccc1)Nc1c[nH]c(=O)[nH]c1=O	-0.449
